Common to all, as to assay: universal protein binding microarray (PBM); transcription factors of Arabidopsis thaliana; high values mean tight binding
Common to all, as to conditions: protein: recombinant; tags: GST; chain copies: 2; dsDNA, one strand shown

In test [1] the target is T1, GST-ANAC092(1-176) (Arabidopsis thaliana, UniProt Q9FKA0 1-176).
T1 sequence: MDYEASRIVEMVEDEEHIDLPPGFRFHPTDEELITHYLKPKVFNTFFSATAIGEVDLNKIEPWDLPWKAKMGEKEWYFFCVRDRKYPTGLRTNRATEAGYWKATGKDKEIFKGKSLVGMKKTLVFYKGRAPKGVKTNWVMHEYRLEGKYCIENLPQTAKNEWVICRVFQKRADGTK
In short, it runs like this: (§1)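 Binding is expressed as the normalised enrichment score (E-score). Proteins carrying a GST tag, whether NAC-domain, full-length or DNA-binding-domain forms, were induced in cells, and zinc acetate was added for zinc-finger proteins. After purification on glutathione–Sepharose 4B and quantification by A280 or anti-GST western blot, each was applied in duplicate at 200 to 500 nM final to custom all-10-mer Agilent 4 × 180K arrays made double-stranded by primer extension. Gapped and ungapped 8-mers were scored.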

Test [2] concerns the target T2, GST-ANAC019 NAC domain (Arabidopsis thaliana, UniProt Q9C932 14-162).
T2 sequence: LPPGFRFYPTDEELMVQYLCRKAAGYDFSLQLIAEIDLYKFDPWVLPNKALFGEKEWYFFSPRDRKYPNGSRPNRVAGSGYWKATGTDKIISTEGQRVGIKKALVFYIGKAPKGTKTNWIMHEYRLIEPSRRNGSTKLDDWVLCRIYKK
Summed up:
as §1

The target in test [3] is T3, GST-ANAC055(1-171) (Arabidopsis thaliana, UniProt Q9LDY8 1-171).
T3 sequence: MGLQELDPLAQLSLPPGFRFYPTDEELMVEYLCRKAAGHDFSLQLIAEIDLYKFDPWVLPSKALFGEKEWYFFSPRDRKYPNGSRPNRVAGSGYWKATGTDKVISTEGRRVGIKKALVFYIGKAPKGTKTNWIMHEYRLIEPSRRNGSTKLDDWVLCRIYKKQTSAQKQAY
Summed up: as §1

Test [4] concerns the target T4, GST-ATAF1 NAC domain (Arabidopsis thaliana, UniProt Q39013 7-158).
T4 sequence: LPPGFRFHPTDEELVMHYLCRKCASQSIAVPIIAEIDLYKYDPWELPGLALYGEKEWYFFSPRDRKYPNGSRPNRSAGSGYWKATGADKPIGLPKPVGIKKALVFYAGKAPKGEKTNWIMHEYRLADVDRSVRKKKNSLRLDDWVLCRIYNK
Summed up: as §1

Test [5] addresses T5, GST-ANAC092(1-285) full length (Arabidopsis thaliana, UniProt Q9FKA0 1-285).
T5 sequence: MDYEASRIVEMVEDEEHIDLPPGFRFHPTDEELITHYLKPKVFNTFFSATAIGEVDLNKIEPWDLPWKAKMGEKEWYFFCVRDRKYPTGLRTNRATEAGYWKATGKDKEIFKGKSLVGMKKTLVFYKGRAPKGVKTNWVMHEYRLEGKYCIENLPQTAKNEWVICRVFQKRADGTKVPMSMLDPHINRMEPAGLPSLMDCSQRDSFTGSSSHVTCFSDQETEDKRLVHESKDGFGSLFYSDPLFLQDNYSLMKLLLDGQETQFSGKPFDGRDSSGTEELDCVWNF
Summed up: as §1

For test [6], the target named is T6, GST-NAP(1-166) (Arabidopsis thaliana, UniProt O49255 1-166).
T6 sequence: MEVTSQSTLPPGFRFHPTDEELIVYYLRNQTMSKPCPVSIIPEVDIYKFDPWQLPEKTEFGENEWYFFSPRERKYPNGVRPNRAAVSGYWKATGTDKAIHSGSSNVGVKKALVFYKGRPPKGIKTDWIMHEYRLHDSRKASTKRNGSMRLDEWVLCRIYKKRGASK
Summed up: as §1

Test [7] concerns the target T7, GST-NST2(1-184) (Arabidopsis thaliana, UniProt Q9M274 1-184).
T7 sequence: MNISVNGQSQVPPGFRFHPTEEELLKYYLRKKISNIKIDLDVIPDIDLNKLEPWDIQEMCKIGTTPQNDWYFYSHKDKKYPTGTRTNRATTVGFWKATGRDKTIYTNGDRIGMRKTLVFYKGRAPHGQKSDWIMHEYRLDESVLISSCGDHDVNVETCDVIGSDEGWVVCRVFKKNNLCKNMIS
Summed up:
as §1

Test [8] addresses T8, GST-SND1(1-203) (Arabidopsis thaliana, UniProt Q9LPI7 1-203).
T8 sequence: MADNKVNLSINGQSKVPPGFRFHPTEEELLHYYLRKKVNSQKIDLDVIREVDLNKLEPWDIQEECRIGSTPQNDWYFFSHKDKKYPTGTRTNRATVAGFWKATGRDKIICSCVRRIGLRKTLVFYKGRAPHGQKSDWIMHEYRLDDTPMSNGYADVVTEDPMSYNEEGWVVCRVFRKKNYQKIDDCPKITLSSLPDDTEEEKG
Summed up: as §1

In test [9] the target is T9, GST-VND3 NAC domain (Arabidopsis thaliana, UniProt Q9FH59 12-162).
T9 sequence: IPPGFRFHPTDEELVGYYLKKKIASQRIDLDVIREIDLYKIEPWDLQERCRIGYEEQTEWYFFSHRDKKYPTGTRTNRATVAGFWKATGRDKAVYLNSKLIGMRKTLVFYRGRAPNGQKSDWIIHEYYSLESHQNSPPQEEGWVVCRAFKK
Summed up: as §1

The target in test [10] is T10, GST-VND7 NAC domain (Arabidopsis thaliana, UniProt Q9C8W9 9-158).
T10 sequence: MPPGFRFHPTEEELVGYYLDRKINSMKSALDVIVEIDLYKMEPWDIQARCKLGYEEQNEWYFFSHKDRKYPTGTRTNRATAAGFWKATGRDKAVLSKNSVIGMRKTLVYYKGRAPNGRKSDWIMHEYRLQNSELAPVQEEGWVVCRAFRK
In short, it runs like this:
as §1

In test [11] the target is GST-NTL6(1-168) (Arabidopsis thaliana, UniProt Q9SCK6 1-168). In short, it runs like this:
as §1

The target in test [12] is T11, GST-NTL8 NAC domain (Arabidopsis thaliana, UniProt Q9XIN7 14-156).
T11 sequence: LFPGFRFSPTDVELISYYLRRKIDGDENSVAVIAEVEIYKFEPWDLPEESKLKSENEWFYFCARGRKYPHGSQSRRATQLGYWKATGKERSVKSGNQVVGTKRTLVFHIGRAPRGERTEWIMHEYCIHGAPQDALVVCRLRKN
In short, it runs like this:
as §1

Chain of GST-NTL6(1-168) (Q9SCK6 1-168): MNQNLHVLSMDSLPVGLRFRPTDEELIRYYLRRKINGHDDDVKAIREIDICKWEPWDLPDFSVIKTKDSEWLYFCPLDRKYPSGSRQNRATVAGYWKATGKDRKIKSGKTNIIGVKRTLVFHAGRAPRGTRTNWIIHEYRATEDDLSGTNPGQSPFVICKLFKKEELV

For ACGCAAGC, the binding signal came to 0.466 E-score in [1]; 0.35 E-score in [2]; 0.295 E-score in test [3]; 0.148 E-score in test [4]; 0.478 E-score in test [5]; 0.294 E-score in test [6]. For the same sequence, the binding signal in test [7] came to 0.299 E-score; in test [8], 0.417 E-score; in test [9] it was 0.344 E-score; in test [10], 0.332 E-score.

In the case of CGTACACG, the binding signal came to 0.337 E-score in test [1]; 0.221 E-score in test [2]; 0.287 E-score in [3]; 0.278 E-score in test [4]; 0.403 E-score in [5]; 0.288 E-score in test [6]. The binding signal came to 0.0623 E-score in [7], 0.0837 E-score in [8], 0.317 E-score in test [9] and 0.3 E-score in [10].

Turning to TAAAGCAA, the binding signal in [1] worked out at 0.138 E-score; in [11] it was 0.134 E-score; in [5], 0.293 E-score; in test [7], 0.262 E-score; in [12] it was 0.15 E-score; in test [8], 0.42 E-score. The binding signal was 0.135 E-score in [9] and 0.228 E-score in [10].

For the sequence GTGGCGTA, the binding signal in test [1] was 0.439 E-score; in test [2] it was 0.148 E-score; in test [3], 0.144 E-score; in test [4], 0.235 E-score; in [5], 0.459 E-score; in test [6], 0.0567 E-score. Further, the binding signal was determined as 0.3 E-score in test [7], 0.471 E-score in test [8], 0.138 E-score in [9] and 0.0712 E-score in [10].

In the case of ACGTTAGC, the binding signal was 0.377 E-score in test [1]; 0.144 E-score in test [2]; 0.0938 E-score in test [3]; 0.213 E-score in test [4]; 0.406 E-score in [5]; 0.0584 E-score in test [6]. For the same sequence, the binding signal came to 0.166 E-score in [7], 0.343 E-score in test [8], 0.183 E-score in test [9] and 0.128 E-score in test [10].

As to ATGCCGTG, the binding signal in [1] amounted to 0.417 E-score; in test [2] it was 0.453 E-score; in [3] it was 0.418 E-score; in [4], 0.35 E-score; in test [5], 0.443 E-score; in test [6] it was 0.397 E-score. For the same sequence, the binding signal in test [8] turned out to be 0.111 E-score; in test [9], 0.399 E-score; in test [10], 0.447 E-score.

Consider CTAACGTA, for which the binding signal in test [1] was 0.323 E-score; in test [2], 0.0668 E-score; in test [3] it was 0.216 E-score; in test [4], 0.29 E-score; in [5] it was 0.391 E-score; in test [6] it was 0.173 E-score. For the same sequence, the binding signal was 0.277 E-score in test [7], 0.426 E-score in test [8], 0.25 E-score in test [9] and 0.165 E-score in [10].

On to ACGTCATC, for which the binding signal in [1] turned out to be 0.418 E-score; in [2] it was 0.288 E-score; in test [3], 0.285 E-score; in test [4], 0.291 E-score; in test [5], 0.449 E-score; in test [6], 0.343 E-score. Further, the binding signal in test [7] is 0.214 E-score; in test [8] it was 0.411 E-score; in test [9], 0.327 E-score; in test [10], 0.273 E-score.

Regarding GCACGCAA, the binding signal in test [1] amounted to 0.492 E-score; in test [2], 0.458 E-score; in [3], 0.396 E-score; in test [4], 0.277 E-score; in test [5], 0.493 E-score; in test [6] it was 0.423 E-score. In addition, the binding signal in [7] was found to be 0.405 E-score; in test [8], 0.456 E-score; in test [9] it was 0.438 E-score; in test [10], 0.431 E-score.

In the case of ACACGCGA, the binding signal in test [1] stood at 0.461 E-score; in test [11], 0.125 E-score; in test [5], 0.478 E-score; in test [6] it was 0.147 E-score; in [7], 0.212 E-score; in test [8] it was 0.309 E-score. Moreover, the binding signal in test [9] was 0.0551 E-score; in test [10], 0.124 E-score.

Consider ACGGAACA, for which the binding signal in test [1] came out at 0.224 E-score; in test [2], 0.418 E-score; in test [3] it was 0.418 E-score; in [4], 0.304 E-score; in [5], 0.289 E-score; in [6], 0.336 E-score. Moreover, the binding signal is 0.166 E-score in test [7], 0.217 E-score in test [8], 0.352 E-score in test [9] and 0.409 E-score in test [10].

Regarding GCAAGAAA, the binding signal in [1] worked out at 0.295 E-score; in test [11] it was 0.306 E-score; in test [3], 0.0836 E-score; in [4], 0.189 E-score; in test [5], 0.401 E-score; in test [7], 0.201 E-score. The binding signal is 0.229 E-score in [12], 0.307 E-score in [8], 0.12 E-score in test [9] and 0.0827 E-score in test [10].

For ACACGTTA, the binding signal was 0.482 E-score in [1]; 0.165 E-score in test [2]; 0.3 E-score in test [3]; 0.35 E-score in test [4]; 0.485 E-score in test [5]; 0.222 E-score in test [6]. Also, the binding signal in [7] is 0.358 E-score; in [8], 0.413 E-score; in [9], 0.277 E-score; in test [10], 0.237 E-score.

On to GCGTGTAC, for which the binding signal in test [1] came out at 0.403 E-score; in [2], 0.19 E-score; in test [3], 0.196 E-score; in test [4] it was 0.19 E-score; in test [5], 0.434 E-score; in test [6] it was 0.261 E-score. For the same sequence, the binding signal worked out at 0.195 E-score in test [7], 0.191 E-score in test [8], 0.197 E-score in test [9] and 0.193 E-score in [10].

On to ACGCATCC, for which the binding signal turned out to be 0.388 E-score in test [1]; 0.216 E-score in [2]; 0.194 E-score in [3]; 0.195 E-score in test [4]; 0.431 E-score in test [5]; 0.256 E-score in test [6]. Moreover, the binding signal was determined as 0.173 E-score in test [7], 0.397 E-score in test [8], 0.16 E-score in test [9] and 0.231 E-score in test [10].

For the origin of these results see PMC4081100, “A DNA-binding-site landscape and regulatory network analysis for NAC transcription factors in Arabidopsis thaliana”.
